# Hits are enriched below; roughly 3.9% of the tested compounds scored in any of these assays.
# CCHF vOTU inh-1: CCHFV vOTU protease inhibition | Pep-AMC fluorescence | inhibition, % at 11.5 µM | 0.55% of 370,000 active; further: 0% = vehicle wells with enzyme and 100% = no enzyme wells
# FBA Mtb inh: inhibitors of M. tuberculosis fructose-bisphosphate aldolase; AID 588726; 2.3% of 360,000 active; purified M. tuberculosis FBA, fluorescence read-out; inhibition, % at 1 µM; P9WQA3; in the data active means inhibition above about 27%;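 further: 0% = vehicle and 100% = reference inhibitor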
# Target sequence (P9WQA3 whole entry, looked up): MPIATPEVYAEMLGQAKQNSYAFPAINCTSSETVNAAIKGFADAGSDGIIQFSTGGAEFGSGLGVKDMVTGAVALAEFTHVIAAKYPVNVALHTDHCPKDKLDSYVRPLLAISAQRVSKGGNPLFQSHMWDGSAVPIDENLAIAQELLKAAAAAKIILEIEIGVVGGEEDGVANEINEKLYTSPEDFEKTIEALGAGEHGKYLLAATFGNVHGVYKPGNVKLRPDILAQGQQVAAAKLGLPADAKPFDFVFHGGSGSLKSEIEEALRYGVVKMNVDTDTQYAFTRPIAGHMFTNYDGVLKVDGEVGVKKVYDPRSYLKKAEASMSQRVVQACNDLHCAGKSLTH
# Vc quorum ag: induces V. cholerae light production without autoinducers; 0.16% of 350,000 active; V. cholerae BH1578 lux reporter, luminescence, 6 h; activation, % at 18.7 µM; in the data active means activation mostly above about 9.7%, no sharp cut-off
# GDH-TPI inh: counter-screen for M. tuberculosis FBA inhibitors: GDH-TPI coupled enzymes; GDH-TPI coupled enzyme counterscreen, NADH absorbance; inhibition, % at 4.8 µM; 1.2% of 360,000 active;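 further: 0% = DMSO wells and 100% = wells lacking the enzyme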
# CCHF vOTU inh-2: CCHFV vOTU protease inhibition, confirmation; shares compounds with CCHF vOTU inh-1; Recombinant CCHFV vOTU, Pep-AMC fluorescence; inhibition, % at 11.5 µM; 17% of 1,900 active; AID 686976
# * marks the source's active call; other numbers are inactive results; i = inactive; . = no result shown; ! = not active in a repeat. Unless noted, no stated cut-off is given here; in the data, active means inhibition above about 30%; inactive means the rest.
SMILES,CCHF vOTU inh-1,FBA Mtb inh,Vc quorum ag,GDH-TPI inh,CCHF vOTU inh-2
N#CC(C(=O)NC1CC1)c1nc2ccccc2nc1N1CCN(C/C=C/c2ccccc2)CC1 (stereo not given),-4.5,-0.9,-0.4,2.9,.
N#Cc1c(-c2ccccc2)nc(SCC(=O)Nc2ccccc2)[nH]c1=O,14.3,0.1,-0.1,-3.0,.
COc1ccc(NC(=O)C2CCCO2)cc1 (stereo not given),-7.8,-1.7,0.3,-5.0,.
C=CCn1c(NS(=O)(=O)c2ccccc2)c(S(=O)(=O)c2ccc(C)cc2)c2nc3ccccc3nc21,32.5*,14.4,-0.6,8.0,-14.1
CC(C)[C@H](NC(=O)c1cc2cc(Cl)ccc2n1C)C(=O)N1CCC(C(=O)O)CC1,-4.1,4.1,i,-5.7,.
CCc1c(C)nc2ncnn2c1Nc1ccc(C#N)c(Cl)c1,4.8,3.3,-0.4,25.0,.
CCc1ccccc1NC(=O)CNC(=O)c1cc(C2CC2)nn1-c1ccccc1,39.4*,1.0,-0.8,0.9,-1.8
CCCc1cc(=O)[nH]c(SCC(=O)Nc2cc(S(=O)(=O)N(CC)c3ccccc3)ccc2Cl)n1,35.5*,4.7,i,6.0,10.9
Oc1c(CN2CCCCC2)ccc2cccnc12,31.4*,0.1,i,1.8,-18.7
Oc1c(N=Nc2nn[nH]n2)ccc2ccccc12,97.8*,-9.4,.,.,83.8*
CCOC(=O)c1cc2c(=O)c3ccccc3oc2nc1C,-14.8,-1.0,i,-2.6,.
CC(C)C[C@H](NC(=O)c1cc2cc(Cl)ccc2n1C)C(=O)N1CCC[C@H]1C(=O)O,6.7,5.1,-0.6,10.8,.
CC1OC(Nc2cccc3ccccc23)C(O)C(O)C1O (stereo not given),65.1*,7.7,-2.2,3.7,-34.0
OC(CN1CCCCC1)Cn1c2ccccc2c2ccccc21 (stereo not given),3.8,3.3,-5.6,0.0,.
C[C@@H]1CCCCO[C@H](CN(C)C(=O)Nc2ccc(C(F)(F)F)cc2)[C@@H](C)CN([C@H](C)CO)C(=O)c2cc(NC(=O)c3ccncc3)ccc2O1,32.3*,-1.5,-0.5,-7.1,-1.3
COc1ccc(/C=C/C(=O)OCC(=O)NC2CCCCCC2)cc1,11.6,-1.8,-2.6,20.4,.
NC(=S)NNc1cccc2cccnc12,101.2*,-4.5,1.2,8.1,33.6*
COc1ccc(NS(=O)(=O)c2ccc(Cl)c(C(=O)O)c2)cc1S(=O)(=O)N1CCCCC1,8.3,-5.3,-0.3,-4.2,.
CCOC(=O)c1c(CSC(=N)N)n(-c2ccc(C)cc2)c2cc(Br)c(OC(C)=O)cc12,45.8*,2.1,i,0.0,-1.8
O=[N+]([O-])c1ccc(NN=Cc2ccc(O)cc2O)nc1,15.9,-6.5,i,28.9,.
Cc1nc2c(cc(Oc3ccc(S(=O)(=O)N4CCOCC4)cn3)c3ccsc32)s1,28.6,3.5,-3.7,3.8,.
COc1ccc(C2NC(=O)NC3=C2C(=O)CCC3)cc1 (stereo not given),-8.5,-0.3,-0.3,-2.4,.
O=S(=O)(Nc1c(S(=O)(=O)c2ccccc2)c2nc3ccccc3nc2n1C1CCCCC1)c1ccccc1,93.7*,4.4,-0.4,8.7,63.6*
COc1ccccc1N1CCN(C(=O)C(C)NC(=O)c2cccc([N+](=O)[O-])c2)CC1 (stereo not given),2.8,-1.1,-0.2,-14.8,.
Nc1ccc(C(=O)Nc2ccc3c(O)cc(S(=O)(=O)O)cc3c2)cc1,-2.3,-0.5,i,13.6,.
SMILES,CCHF vOTU inh-1,FBA Mtb inh,Vc quorum ag,GDH-TPI inh,CCHF vOTU inh-2
CC1=C(/C=C/C(C)=C/C=C/C(C)=C/C(=O)Nc2ccc(O)cc2)C(C)(C)CCC1,34.1*!,-2.5,-0.3,35.3*,6.5
CCc1ccc(/C=c2\s/c(=C\C(=O)C(C)(C)C)[nH]c2=O)cc1,36.0*,-3.9,i,7.5,7.9
CC1CCCCN1C(=O)CN1C(=O)NC2(CCCCC2C)C1=O (stereo not given),-2.7,-0.3,0.7,5.4,.
NC1=C(Br)C(=O)c2ccccc2C1=O,90.6*,0.3,-0.6,6.1,98.6*
Cc1ccc(F)c(S(=O)(=O)NC(=O)C2(C)CCN2C(=O)C2(c3ccc(Cl)cc3)CC2)c1 (stereo not given),30.3*,-2.7,-0.7,-0.4,-9.3
CCN(Cc1cc(=O)n2ccsc2n1)c1cccc2ccccc12,53.6*,1.7,-0.2,4.6,-3.9
O=c1c2ccccc2c(C=NC2CCN(Cc3ccccc3)CC2)c(O)n1Cc1ccc2c(c1)OCO2,30.6*,.,.,.,-16.3
COc1cc(CNCc2ccccc2)c(Br)cc1OC1CCCC1,30.7*,-0.9,-0.3,5.7,-11.1
COc1ccc(-c2sc3cc(OC)c(OC)cc3c2-c2ccc(O)cc2)cc1,32.6*,4.5,2.2,-1.8,-0.6
COc1cccc(NC(=O)Cc2nnc(SCCOc3ccccc3)n2C)c1,6.3,1.7,1.0,10.0,.
O=C(Nc1c(-c2ccc3c(c2)OCO3)[nH][nH]c1=O)c1cccc(C(F)(F)F)c1,34.0*,0.3,.,.,-9.2
CCN1CCN(C2=C(NS(=O)(=O)c3ccc(NC(C)=O)cc3)C(=O)c3ccccc3C2=O)CC1,58.3*,-1.0,i,8.6,22.1
CCCCCCCCN1C(=O)[C@H](CC(=O)NCCCOC)C[C@@]2(C(=O)OC)CC(C)(C)CC=C12,32.7*,.,.,.,20.0
C/C(=N\NC(=O)c1c(C)nc2ccccn12)c1ccc(O)cc1O,11.4,1.0,-0.6,14.6,.
CNc1ccc2nc3ccccc3[n+](C)c2c1,101.9*,-1.2,i,-9.3,78.8*
CCOc1cccc(CN2CCN(Cc3ccc(C)o3)C(CCO)C2)c1O (stereo not given),2.5,-4.5,-0.4,-5.4,.
COC(=O)C1=C(C)N(Cc2ccccc2)C(=S)NC1c1cccc(OC)c1 (stereo not given),8.0,.,.,.,.
COc1ccc(C2Nc3ccccc3NC3=C2C(=O)CC(C)(C)C3)cc1OC (stereo not given),17.0,2.1,i,8.5,.
COc1ccc2nc(-c3ccco3)c(-c3ccco3)nc2c1,62.6*,4.2,i,5.7,-15.5
CC(=O)c1ccc(NC(=O)C2=CC(c3ccco3)=NS(=O)(=O)N2C)cc1,33.1*,2.2,-0.3,31.0*,-1.2
CCc1c(C(=O)N/N=C/c2cccs2)nnn1-c1nonc1N,12.9,1.9,i,19.9,.
CC(C)c1ccc(C(c2c(O)c3ccccc3oc2=O)c2c(O)c3ccccc3oc2=O)cc1,37.3*,-3.4,-6.0,2.2,-6.8
CCOc1ccc(NC(=O)CN(C)C(=O)c2cc(C)oc2C)cc1OCC,-3.4,0.9,-1.5,5.8,.
O=C(C1=C(O)C(=O)N(CCN2CCOCC2)C1c1ccccn1)c1cccs1 (stereo not given),31.3*,-2.7,7.1,0.0,-9.6
C/C(Nc1ccc(Cl)c(Cl)c1)=C1/CCOC1=O,-3.0,3.3,i,16.0,.

# Assay outcomes from PubChem BioAssay.
